± gives the standard deviation. In all, about 3,000 sequences were measured (“pre-steady-state target cleavage rate”: median about 0.0079, highest 2% from about 0.2 on). The full list was thinned out, with the highest values kept by preference. A value given as a limit tells only on which side of the number the result lay.

This assay concerns MILI (PIWIL2) piRISC loaded with piRNA #2 (26 nt). The experiment in a line: pre-steady-state target cleavage rate (min^-1); MIWI and MILI are mouse PIWI proteins and EfPiwi is from a freshwater sponge; tags in brackets are library labels; higher = faster piRNA-guided slicing of the target. Particulars: guide: piRNA #2 5'p-UUAGGUAACCCAGUAGAUCCAGAGGA; auxiliary factor: 500 nM mouse GTSF1. As for the experimental part: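 Cleave-'n-Seq: a library of target RNAs (target site embedded in constant flanks, ACAGCATTCCGCGTTAGTGATATCCG... 5' flank; DNA-blocked outside the site) at 0.1 nM was incubated with 1 nM active mouse MILI or MIWI piRISC (synthetic 5'-monophosphorylated piRNA guide) with or without 500 nM mouse GTSF1 at 33 °C for 1 min to 16 h. Uncleaved targets were sequenced and normalised to non-target controls, and the pooled three trials were fitted to a burst-and-steady-state model to give the pre-steady-state cleavage rate (min^-1; k3 is constrained to at most 1e-4). Sequence is the target site only; target names encode pairing extent (gX:gY) and contiguous / 1-mismatch / 2-mismatch / bulge geometry. Fits with R² ≤ 0 are excluded.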
With CUUAACCUCUGGUACUACUGGGUUACCUAA, the “pre-steady-state target cleavage rate” value amounted to 0.256 ± 0.074.
Consider CUUAUCCUCUGGAUCUACUGGGUUACCUGAA, for which the “pre-steady-state target cleavage rate” value is 0.384 ± 0.17.
In the case of CUUAACCACUGCAUCUACUGGGUUACCUAA it was 0.0927 ± 0.018; in that of CUUAACCUCUGGAUCUGCUGGGUUACCUAA, 0.097 ± 0.028; in that of CUUAUCCUCUGGAUCCUACUGGGUUACCUAA, 0.0665 ± 0.018.
Under CUUAACCUCUGGUUCUACUGGGUUACGUAA stands 0.12 ± 0.043; under “CUUAUCCUCUGGAUCUACUGGGUUACCUAC [g2:g26:cont:t1C]”, 0.105 ± 0.014.
In the case of CUUAACCUCUGGGUCUACUGGGUUACCUAA it was 0.169 ± 0.029; in that of CUUAACCUCUCGAUCUACUGGGUUACGUAA, 0.052 ± 0.017; in that of CUUAAGGACUGCAUCUACAGGGUUACCUAA, 0.0435 ± 0.015.
For CUUAAGCUCUGGCAUCUACUGGGUUACCUAA, the “pre-steady-state target cleavage rate” value is 0.453 ± 0.15.
In the case of “CUUAAGGAGAGGAUCUACUGGGUUACCUAA [g2:g20:cont:t1A]” it was 0.0156 ± 0.0072; in that of CUUAACCUCUGGAUCUACUGGGUUUCCUAA, 0.224 ± 0.062; in that of CUUAAGCUCUGCAUCUACUGGGUUUCCUAA, 0.0656 ± 0.022.
Under CUUAACCUCUGCAUGUACUGGGUUACCUAA stands 0.117 ± 0.016.
In the case of CUUAUCCUCUGGAUCAACUGGGUUACCUAA it was 0.0659 ± 0.012; in that of CUUAUCCUCUGGAACUACUGGGUUACCUAA, 0.188 ± 0.042; in that of “CUUAAGGAGUGGAUCUACUGGGUUACCUAG [g2:g21:cont:t1G]”, 0.0456 ± 0.013.
Take CUUAUCCUCUGGAUCUACUGGGUUACCUCA: the “pre-steady-state target cleavage rate” value stood at 0.0902 ± 0.018.
Under CUUAUCCUCUGGAUACUACUGGGUUACCUAA stands 0.0816 ± 0.019; under CUUAAGCUCUGGUUCUACUGGGUUACCAAA, 0.199 ± 0.063.
Under CUUAUCCUCUGGAUCUGCUGGGUUACCUAA stands 0.0654 ± 0.015.
In the case of CUUAACCUCUGGAUCUACUGGGUUACCUUA it was 0.111 ± 0.026; in that of CUUAUCCUCUGGAUGUACUGGGUUACGUAA, 0.0286 ± 0.0078.
Consider CUUAAGGAGACCUAGAUGACGGUUACCGAA, for which the “pre-steady-state target cleavage rate” value was under 0.0001.
Under CUUAACCUCUCGGAUCUACUGGGUUACCUAA stands 0.0634 ± 0.017; under CUUAUCCUCUGGAUGUACAGGGUUACCUAA, 0.135 ± 0.011.
In the case of CUUAAGCUCUGGAUCUACAGGGUUACGUAA it was 0.0394 ± 0.01; in that of CUUAUCCUCUGGAUCUACUGGGUGACCUAA, 0.0696 ± 0.014.
Under CUUAAGGACAGGAUCUACUGGGUUACCUAA stands 0.0192 ± 0.013.
Consider CUUAUCCUCUGGAUCUACAGGGUUACCUAA, for which the “pre-steady-state target cleavage rate” value was 0.119 ± 0.016.
In the case of CUUAAGCUCUGGAUCUACUGGGUUUCCUAA it was 0.107 ± 0.025.
On to CUUAACCUCUGGAUUCUACUGGGUUACCUAA, for which the “pre-steady-state target cleavage rate” value worked out at 0.273 ± 0.093.
In the case of CUUAAGGUCUGGCAUCUACUGGGUUACCUAA it was 0.211 ± 0.069; in that of CUUAAGGUCUGGAUCUACUGGGUUACCUUAA, 0.0607 ± 0.015; in that of CUUAUCCUCUGGAUCUACUGGAUUACCUAA, 0.0307 ± 0.0083.
Under CUUAAGCACUGGUUCUACUGGGUUACCUAA stands 0.199 ± 0.043.
In the case of CUUAAGGACUCGAUCUACUGGGUUACCUAA it was 0.0128 ± 0.0065.
For CUUAAGGAAUGGAUCUACUGGGUUACCUAA, the “pre-steady-state target cleavage rate” value turned out to be 0.0666 ± 0.015.
Under CUUAUCCUCUCGAUCUACUGGGAUACCUAA stands 0.0565 ± 0.013; under CUUAACCUCUGGUUCUACUGGGUUACCUUA, 0.3 ± 0.087.
Under CUUAAGGAGUGGAUCUACUGGGUUACCGUAA stands 0.0155 ± 0.0079; under CUUAAGCCUCUGGAUCUACUGGGUUACCUAA, 0.146 ± 0.043.
In the case of CUUACCCUCUGGAUCUACUGGGUUACCUAA it was 0.11 ± 0.016.
Turning to CUUAACCUCUGGUAUCUACUGGGUUACCUAA, the “pre-steady-state target cleavage rate” value worked out at 0.584 ± 0.19.
For the sequence CUUAAGCUCUGGAUCUAGUGGGUUACCUAA, the “pre-steady-state target cleavage rate” value was determined as 0.0282 ± 0.0073.
Under CUUAUCCUCUGGAUCUCUGGGUUACCUAA stands 0.0227 ± 0.01; under CUUAUCCUCUGGAUCUAGUGGGUUUCCUAA, 0.055 ± 0.016.
In the case of CUUAUCCUCUGGAUCUUCUGGGUUUCCUAA it was 0.258 ± 0.088; in that of CUUAUCGUCAGGAUCUACUGGGUUACCUAA, 0.03 ± 0.012; in that of CUUAACCUCUGCAUCUACAGGGUUACCUAA, 0.0773 ± 0.014.
As for CUUAAGCUCUGGAUCUACUGGGCUUACCUAA, the “pre-steady-state target cleavage rate” value was 0.019 ± 0.0061.
In the case of CUUAAGCUCAGGAUCUACUGGGUUUCCUAA it was 0.0265 ± 0.01.
Under CUUAACCUCUUGGAUCUACUGGGUUACCUAA stands 0.245 ± 0.072; under CUUAUCCUCUGCAUCUACUGGGAUACCUAA, 0.0522 ± 0.025; under CUUAUCCUCUGGUUCUAGUGGGUUACCUAA, 0.134 ± 0.028.
In the case of CUUAACCUCUGGAUCUAUUGGGUUACCUAA it was 0.0785 ± 0.023.
CUUAUCCUCUGCUUCUACUGGGUUACCUAA: the “pre-steady-state target cleavage rate” value is 0.157 ± 0.026.
In the case of CUUAACCUCUGGCAUCUACUGGGUUACCUAA it was 2.04 ± 1.1.
In the case of CUUAUCCUCUGGAUCUACUGGGUUACCUCAA it was 0.0973 ± 0.019; in that of CUUAUCCUCUGGUACUACUGGGUUACCUAA, 0.754 ± 0.23.
On to CUUAUCCUCUGGAUCAACAGGGUUACCUAA, for which the “pre-steady-state target cleavage rate” value was 0.0724 ± 0.01.
Under CUUAACCUUGGAUCUACUGGGUUACCUAA stands 0.134 ± 0.041; under CUUAAGCUCUGGAUCUACUGGGUUACGUAA, 0.0464 ± 0.011.
In the case of CUUAAGCUCUGGAUCUAAUGGGUUACCUAA it was 0.0186 ± 0.0042; in that of CUUAAGCUCUGGAGCUACUGGGUUACCUAA, 0.0783 ± 0.014.
Under CUUAAGGAGUGGAUCUAGUGGGUUACCUAA stands 0.0231 ± 0.0069; under CUUAUCCUCUGGUAUCUACUGGGUUACCUAA, 1.05 ± 0.33; under CUUAAGCUCUGGUUCUACUGGGUUUCCUAA, 0.219 ± 0.085.
In the case of CUUAAGCUGACGAUCUACUGGGUUACCUAA, the “pre-steady-state target cleavage rate” value worked out at 0.0365 ± 0.015.
In the case of CUUAUCCUCUGGUUCUACUGGGUUACGUAA it was 0.634 ± 0.25; in that of CUUAAGGACAGGAUCUACAGGGUUACCUAA, 0.0375 ± 0.014.

Values taken from the supplement of paper PMC10338343.
